According to PubChem BioAssay (NCATS):
Inconclusive results are not listed. Where a call stands in place of a potency, no number is given. A number with no mark means an inactive call. The source made the active and inactive calls. The call rests on the fitted dose curve; in most records, active means well fitted curve in the direction sought with a large enough effect; inconclusive means small, poorly fitted or top-dose-only effect, or another doubt; inactive means no such curve, though single readings can be large; an effect the other way counts as inactive or inconclusive.

Tests used:
[1] = molecular target: Calcium and integrin-binding protein 1 (Homo sapiens) (UniProt Q99828); test: Primary qHTS for Identification of Calcium Integrin Binding Protein 1 (CIB1) Competitor (AID 1508620);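 further: GST tagged CIB1 binding a fluorescein labelled alphaIIb integrin peptide tracer; top concentration of the series differs between compounds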
How it was run: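 Fluorescence polarization competition: GST-tagged CIB1 (1 uM final) preincubated with compound 15 min at room temperature, then FITC-labelled alphaIIb peptide (100 nM final) added. After 15 min at room temperature, polarization read at Ex 480/Em 540.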

[2] = Primary qHTS for inhibitors of nuclear receptor binding SET domain protein 2 (NSD2) in an isogenic RCH-ACV NSD2 p.E1099K mutant (9B) (AID 1645876); further: nearly all actives have a fitted effect of over 70% in size; further: potency means the concentration at half of the fitted maximal effect
[3] = Primary qHTS for inhibitors of nuclear receptor binding SET domain protein 2 (NSD2) in an RCH-ACV wild type WT cells (2C) (AID 1645877); further: nearly all actives have a fitted effect of over 70% in size; further: potency means the concentration at half of the fitted maximal effect

Chain of Calcium and integrin-binding protein 1 (Homo sapiens) (Q99828 whole entry, looked up): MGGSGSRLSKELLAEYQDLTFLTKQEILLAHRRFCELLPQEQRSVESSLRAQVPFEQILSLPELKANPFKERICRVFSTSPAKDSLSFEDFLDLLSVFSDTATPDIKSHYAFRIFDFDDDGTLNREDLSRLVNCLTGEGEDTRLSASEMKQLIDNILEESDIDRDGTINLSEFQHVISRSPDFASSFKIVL

| SMILES | Potency [1] | Potency [2] | Potency [3] | activity change, negative = inhibition [1] |
| --- | --- | --- | --- | --- |
| CN1CCN(C(=O)c2cc3cc(Cl)ccc3[nH]2)CC1 | inactive | inactive | inactive | – |
| CC(=O)/C=C/C1C(C)CC(O[C@@H]2O[C@H](CO)[C@@H](O)[C@H](O)[C@H]2O)CC1(C)C (some centres undefined) | inactive | inactive | inactive | – |
| CC(=O)OCC1OC(OC2COC(OC3COC(OC4C(OC5C(CO)OC(OC6CCC7(C)C(CCC8(C)C7CC=C7C9CC(C)(C)CCC9(C(=O)OC9OC(CO)C(O)C(O)C9OC9OCC(OC%10OCC(O)(CO)C%10O)C(O)C9O)C(O)CC78C)C6(C)C)C(O)C5O)OCC(O)C4O)C(O)C3O)C(O)C2O)C(OC(=O)/C=C/c2ccccc2)C(O)C1OC(C)=O (centres undefined) | – | 1.25 µM (active) | 1.99 µM (active) | -1.97% [at 12.4 µM] |
